# A selection: hits, their analogues and other compounds. The true share with any hit is near 8.1%.
# PD-1 reverse act: activators reversing PD-1 mediated T-cell inhibition; primary human CD4 T cells, PD-L1 beads, CellTiter-Glo 96 h; activation, % (test concentration not listed); 29,000 tested, under 10 active; call rule not given here
# NOMO-1 viab: STK33 inhibitor candidate reducing NOMO-1 cell viability; NOMO-1 AML viability, CellTiter-Glo luminescence, 72 h; inhibition, % (concentration not given with the values); 7.5% of 37,000 active; AID 2330; in the data active = inhibition above about 80%
# MITF inhib: blocks MITF activity. TRPM1 promoter luciferase, luminescence, 24 h. inhibition, % (no concentration beside the values). 0.28% of 37,000 active; in the data active = inhibition above about 85%;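 note: human melanocyte line stably carrying TRPM1 promoter luciferase reporter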
# Hedgehog inh: Sonic Hedgehog pathway inhibition; inhibition, % (no concentration beside the values); Shh-LIGHT2 Gli-luciferase reporter, 30 h; AID 2313; 2.1% of 22,000 active;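 active = mean inhibition across valid replicates above about 65%, limit read from the data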;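 note: pathway switched on by Shh-conditioned medium diluted 1 in 25 in low serum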
# Numbers stand for hits; n = inactive; u = inconclusive; x = no result given.
SMILES,PD-1 reverse act,NOMO-1 viab,MITF inhib,Hedgehog inh
Cc1ccc(C2=NNC(=O)C(c3cn(CCC#N)c4ccccc34)C2)cc1 (centres undefined),n,n,n,x
C[C@H]1CN([C@@H](C)CO)C(=O)c2cccc(NS(C)(=O)=O)c2O[C@H]1CN(C)Cc1ccc(C(=O)Nc2ccccc2N)cc1,n,n,n,x
CCC(C)C(=O)c1c(O)cc2c(c1O)CC(CC=C(C)C)C(C)(C)O2 (centres undefined),n,88,n,n
Cc1c(C)c(C)c(CSC2CC(=O)N(c3ccccc3)C2=O)c(C)c1C (centres undefined),n,n,n,n
C[C@H](CO)N1C[C@H](C)[C@@H](CN(C)Cc2ccc(C(=O)O)cc2)Oc2ccc(NC(=O)Nc3ccc(C(F)(F)F)cc3)cc2C1=O,n,n,n,x
CCC(Sc1nnnn1-c1ccccc1)C(=O)Nc1cccc([N+](=O)[O-])c1 (centres undefined),n,n,n,x
Cc1sc2nc(C(=O)Oc3ccc(F)cc3)cc(N)c2c1C,n,n,n,n
Cc1coc(C)c1C(=O)CC1(O)C(=O)N(CCc2ccccc2)c2ccc(Cl)cc21 (centres undefined),x,88,n,x
Cc1noc(C)c1S(=O)(=O)Nc1cccc2c1O[C@H](CN(C)S(=O)(=O)c1ccc(Cl)cc1)[C@H](C)CN([C@@H](C)CO)C2=O,x,n,n,n
CCC1(C)Cc2c(sc3nnn(CC(=O)N(c4ccccc4)c4ccccc4)c(=O)c23)CO1 (centres undefined),x,n,n,x
C[C@H](CO)N1C[C@H](C)[C@H](CN(C)Cc2ccc(Oc3ccccc3)cc2)Oc2ccc(NS(=O)(=O)c3ccccc3)cc2C1=O,n,u,n,n
C[C@H](CO)N1C[C@H](C)[C@@H](CN(C)Cc2ccccc2)Oc2ccc(NC(=O)Nc3ccc(C(F)(F)F)cc3)cc2C1=O,n,122,n,n
CC(Oc1cccc(Cl)c1)c1nc(-c2cccnc2)no1 (centres undefined),x,n,n,x
Cc1ccc(S(=O)(=O)N(C)C[C@@H]2Oc3c(NC(=O)C4CCCCC4)cccc3C(=O)N([C@@H](C)CO)C[C@H]2C)cc1,x,n,n,n
C[C@@H]1CN([C@H](C)CO)C(=O)c2cccc(NS(=O)(=O)c3ccccc3)c2O[C@@H]1CN(C)Cc1ccc(-c2ccccc2)cc1,n,n,n,n
CC(C)=CCc1cc2c(cc1O)O[C@H]1c3ccc(O)c(O)c3OC[C@@H]21,n,105,n,n
CNc1cc(=O)n(-c2ccccc2)c(=O)n1-c1ccccc1,n,n,n,n
N#CC1=C(N)OC(C2CC2)=C(C#N)C1c1ccccc1Cl (centres undefined),n,n,n,n
FC(F)(F)COc1ccc(-c2nnc(SCc3ccccc3C(F)(F)F)o2)cn1,n,n,n,x
COc1ccc(NC(=O)COc2ccc(Cl)c(C)c2)c([N+](=O)[O-])c1,x,n,n,x
C[C@@H]1CN([C@H](C)CO)C(=O)c2cccc(NC(=O)c3nc4ccccc4s3)c2O[C@H]1CN(C)Cc1ccc(Cl)c(Cl)c1,n,91.3,n,n
COC(=O)c1cc(NC(=O)CSc2nc(Nc3ccccc3)nc(N3CCOCC3)n2)ccc1Cl,n,117,n,x
Cc1cc2ncc(-c3ccccc3)nc2cc1C,n,n,n,n
O=C(Cn1cnc2ccccc2c1=O)Nc1cccc(C(=O)c2ccccc2)c1,n,n,n,x
C[C@H](CO)N1C[C@H](C)[C@H](CN(C)S(=O)(=O)c2ccc(F)cc2)Oc2c(NC(=O)NC3CCCCC3)cccc2C1=O,n,n,n,93
SMILES,PD-1 reverse act,NOMO-1 viab,MITF inhib,Hedgehog inh
NCCSC12CC3CC(CC(C3)C1)C2,n,n,n,x
C[C@@H]1CN([C@H](C)CO)C(=O)Cc2cc(NS(=O)(=O)c3ccc(F)cc3)ccc2O[C@@H]1CN(C)CC1CCCCC1,n,n,n,n
CC(C)Cc1nc(SC(C)C(=O)Nc2cccc(Cl)c2)n[nH]1 (centres undefined),n,n,n,x
C[C@@H]1CN([C@H](C)CO)C(=O)c2cc(NC(=O)Nc3ccc(C(F)(F)F)cc3)ccc2O[C@H]1CN(C)C(=O)Nc1ccc2c(c1)OCO2,n,n,n,x
CC1CCC/C=C2\C(=O)C=CC3OC(/C=C/C=C/C=C/C(=O)O)=C(C(=O)O1)C23 (centres undefined),n,121.9,n,n
COc1ccc(-n2nnnc2SCC(=O)Nc2cc(C)c(Cl)cc2OC)cc1,n,92,n,x
OC(c1cc(C(F)(F)F)nc2c(C(F)(F)F)cccc12)C1CCCCN1 (centres undefined),n,129,n,n
COc1ccc(NC(=O)Nc2cccc3c2O[C@H](CN(C)Cc2ccc(C(F)(F)F)cc2)[C@@H](C)CN([C@@H](C)CO)C3=O)cc1,n,84.8,n,n
Cc1noc(C)c1S(=O)(=O)Nc1cccc2c1O[C@@H](CN(C)S(=O)(=O)c1ccc(Cl)cc1)[C@@H](C)CN([C@@H](C)CO)C2=O,x,n,n,106
Cc1c(O)c(-c2ccccc2)c(=O)n(-c2ccccn2)c1-c1ccccc1,n,n,n,n
CCn1c(SCC(=O)Nc2cccc(C(F)(F)F)c2)nnc1-c1ccc(C)cc1,x,n,n,x
COC(=O)c1ccccc1NC(=O)CSc1ncnc2sc3c(c12)CCC(C)C3 (centres undefined),n,n,n,x
C[C@@H]1CN([C@@H](C)CO)C(=O)c2cc(NC(=O)Nc3cccc4ccccc34)ccc2O[C@@H]1CN(C)Cc1ccc(C(=O)Nc2ccccc2N)cc1,n,110.3,n,x
CC(C)NC(=O)Nc1cccc2c1O[C@H](CN(C)Cc1ccc(C(=O)Nc3ccccc3N)cc1)[C@H](C)CN([C@@H](C)CO)C2=O,n,139,n,x
CC1(C)C(=O)[C@@H]2O[C@@H]2[C@@]2(C)C1CC(=O)[C@]1(C)C2CC[C@@]2(C)[C@H](c3ccoc3)OC(=O)[C@H]3O[C@]321 (some centres undefined),x,n,n,n
COc1ccc(S(=O)(=O)Nc2ccc3c(c2)C(=O)N([C@H](C)CO)C[C@H](C)[C@@H](CN(C)Cc2ccc(Oc4ccccc4)cc2)O3)cc1,n,n,n,n
C[C@@H]1CN([C@@H](C)CO)C(=O)c2cccc(NS(=O)(=O)c3ccccc3)c2O[C@@H]1CN(C)Cc1ccc(-c2ccccc2)cc1,n,98,n,n
CC(C)N(C(=O)CSc1nc2ccc(Cl)cc2[nH]1)c1ccccc1,x,n,n,x
O=C(CC1(O)C(=O)N(Cc2ccc(Cl)cc2)c2ccc(Cl)cc21)c1ccccn1 (centres undefined),x,115,n,x
COc1cc(NC(=O)Cn2nc(C(F)(F)F)c(Cl)c2C)cc([N+](=O)[O-])c1,n,114,n,x
O=C(NCc1ccco1)c1ccc(NC(=O)c2ccccc2)cc1,n,n,n,x
COc1ccc(S(=O)(=O)Nc2ccc3c(c2)C(=O)N([C@@H](C)CO)C[C@@H](C)[C@H](CN(C)Cc2ccc(Oc4ccccc4)cc2)O3)cc1,n,108,n,x
COc1ccc(C(C)NC(=O)c2cc(-c3ccccn3)nc3ccc(Br)cc23)cc1OC (centres undefined),x,90,n,x
C[C@H](CO)N1C[C@H](C)[C@@H](CN(C)C(=O)Nc2ccccc2)Oc2c(NC(=O)c3nc4ccccc4s3)cccc2C1=O,n,n,n,u
C[C@@H]1CCCCO[C@H](CN(C)Cc2ccc(C(=O)Nc3ccccc3N)cc2)[C@@H](C)CN([C@H](C)CO)C(=O)c2cc(NS(=O)(=O)c3ccc(Cl)cc3)ccc2O1,n,127,n,x
CC1(C)NCCC12C(=O)N(Cc1ccccc1)c1ccccc12 (centres undefined),n,120,n,n
C[C@H](CO)N1C[C@H](C)[C@H](CN(C)Cc2ccc(-c3ccccc3)cc2)Oc2c(NC(=O)c3nc4ccccc4s3)cccc2C1=O,n,u,n,n

# Assay outcomes as filed in PubChem.
